# Data reported in ChEMBL document CHEMBL4513146, “CO-ADD screening of Karazin Kharkiv National University (Ukraine) compounds”.
# Entries with a potency or affinity are not part of this list.
# What was measured:
# Staphylococcus aureus = conditions: Concentration 32 ug.mL-1;; ASSAY_TEST Inhibition of Bacterial Growth; detection method Absorption (OD600); MEDIA CAMHB; plate type 384well; NBS; CORNING #3640; time 18 hr
# Escherichia coli = conditions: Concentration 32 ug.mL-1;; ASSAY_TEST Inhibition of Bacterial Growth; detection method Absorption (OD600); MEDIA CAMHB; plate type 384well; NBS; CORNING #3640; time 18 hr
SMILES,Inhibition (Staphylococcus aureus) [%],Inhibition (Escherichia coli) [%]
O=C(Cn1nc2c3cc(-c4ccc(F)cc4)nn3ccn2c1=O)N1CCCc2ccccc21,-1.84,-5.07
COc1ccc(CCn2c(=O)c3sccc3n3c(=O)n(Cc4ccc(F)cc4)nc23)cc1OC,2.92,-0.5
Cc1ccc(NC(=O)Cn2nc3c(N4CCOCC4)nc4ccccc4n3c2=O)cc1C,6.57,-0.21
Cc1c(Cl)cccc1NC(=O)Cn1nc2c(SCc3ccccc3)nccn2c1=O,2.18,-6.95
Cc1ccc(-c2cc3c4nn(CC(=O)Nc5ccc6c(c5)OCO6)c(=O)n4ccn3n2)cc1C,-8.73,-12.23
COc1ccccc1N1CCN(C(=O)CSc2nnc3c(=O)n(-c4ccccc4)ccn23)CC1,3.83,-6.8
COc1cccc(-n2ccn3c(SCC(=O)Nc4ccc5c(c4)OCCO5)nnc3c2=O)c1,11.59,-2.35
Cc1ccc(C)c(NC(=O)Cn2nc3ccc(-c4ccc(C)c(C)c4)nn3c2=O)c1,-1.85,-17.07
COc1ccc(NC(=O)Cn2nc3c(N4CCOCC4)nccn3c2=O)c(OC)c1,14.25,-1.5
Cc1cc(C)cc(N(Cc2ccc(F)cc2)S(=O)(=O)c2cccn3c(C)nnc23)c1,-7.01,-9.2
CCOc1cccc(CNC(=O)CCc2nnc3ccc(-c4ccc(C)cc4)nn23)c1,-1.51,-5.83
COc1ccc(CNC(=O)CSc2nnc3c4cc(-c5ccccc5)nn4ccn23)cc1,9.71,1.16
CCc1ccccc1NC(=O)Cn1nc2n(CCC(C)C)c(=O)c3sccc3n2c1=O,-2.34,-9.52
CC(C)CCn1c(=O)c2sccc2n2c(=O)n(CC(=O)N(C)c3ccccc3)nc12,-2.05,-10.35
Cc1ccc(-n2ccn3c(=O)n(Cc4ccc(F)cc4)nc3c2=O)cc1C,10.94,-2.15
CC(C)NC(=O)CSc1nnc2c(=O)n(-c3ccccc3)ccn12,-3.39,1.35

SMILES,Inhibition (Staphylococcus aureus) [%],Inhibition (Escherichia coli) [%]
COc1cc(NC(=O)Cn2nc3c(Oc4ccccc4)nccn3c2=O)cc(OC)c1,11.4,1.31
CCc1ccc(NC(=O)Cn2nc3c(Oc4cccc(OC)c4)nccn3c2=O)cc1,5.31,-1.12
O=C1CCCN1c1ccc(Cn2nc3ccc(-c4ccccc4)nn3c2=O)cc1,-3.3,-6.97
Cc1ccc(Oc2nccn3c(=O)n(CC(=O)NCc4ccccc4Cl)nc23)cc1,12.36,-4.03
COc1cccc(NC(=O)Cn2nc3ccc(-c4ccc(Cl)cc4)nn3c2=O)c1,-8.23,-11.86
O=C(CCc1nnc2c(N3CCCCC3)nc3ccccc3n12)NCc1ccccc1Cl,7.81,4.64
O=C(Cn1nc2nc(Nc3ccc(F)cc3)ccn2c1=O)Nc1cc(F)ccc1F,11.9,-2.67
O=S(=O)(c1ccc2nncn2c1)N(Cc1ccccc1F)c1ccc2c(c1)OCCO2,5.05,-6.13
Cc1nnc2ccc(S(=O)(=O)N(Cc3cccc(F)c3)c3ccc4c(c3)OCO4)cn12,-10.23,-15.4
O=C(CSc1nnc2c(=O)n(-c3ccc(F)cc3)ccn12)NCC1CCCO1 (configuration not stated),0,-8.97
COc1ccc(NC(=O)Cn2nc3c4cc(-c5ccc(C)c(C)c5)nn4ccn3c2=O)cc1Cl,-7.37,0.15
O=C(Cn1nc2ccc(SCc3ccc(Cl)cc3)nn2c1=O)NCc1ccc2c(c1)OCO2,-2.67,-11.22
COc1cccc(-n2ccn3c(SCc4cc(C)ccc4C)nnc3c2=O)c1,11.56,-0.49
Cc1ccccc1Nc1cc(C)n2c(=O)n(CCc3ccccc3)nc2n1,-11.65,-1.35
Cc1ccc(C)c(NC(=O)Cn2nc3c(SCc4ccc(Cl)cc4)nccn3c2=O)c1,7.31,-3.74
